Records with an inconclusive call do not appear. Active and inactive are the calls of the source. How the source made its calls, unless noted: active means hit-call score of the fitted dose curve at least 0.9, where 1 is the maximum; inactive means score below 0.9.
Tests used:
[1] = CCTE_Harrill_HTTr_Viability_DMEM_6hr: (Pilot) CCTE's 6-hour Cell Viability Assessment for the High-Throughput Transcriptomics (HTTr) Platform, in MCF-7 cells cultured in DMEM + 10% fetal bovine serum, Harrill Lab (AID 2283973)
Method in brief: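 Propidium iodide uptake imaged by high-content analysis after six hours of chemical treatment in an eight-concentration series. Cells: MCF-7 grown in DMEM with 10% fetal bovine serum; DMSO as baseline.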

[2] = CCTE_Harrill_HTTr_Viability_DMEM_12hr: (Pilot) CCTE's 12-hour Cell Viability Assessment for the High-Throughput Transcriptomics (HTTr) Platform, in MCF-7 cells cultured in DMEM + 10% fetal bovine serum, Harrill Lab (AID 2283974)
From the text: This is a cell-based assay that evaluates cell viability using high content imaging to evaluate membrane integrity using propidium iodide dye exclusion in a 384 well format.One of seven assay components measured from the CCTE_Harrill_HTTr_Viability assay. This was part of a pilot experiment. This is a cell-based assay that evaluates cell viability in MCF-7 cells cultured in DMEM + 10% fetal bovine serum. High content imaging is used to evaluate membrane integrity using propidium iodide dye exclusion. Measurements are taken at 12 hours after chemical dosing in 384-well format.The assay component endpoint CCTE_Harrill_HTTr_Viability_DMEM_12hr was analyzed with bidirectional fitting relation to DMSO as the negative control and baseline of activity. Using a type of viability reporter to understand changes in cytotoxicity, gain-of-signal activity can be used to evaluate membrane integrity using propidium iodide dye exclusion. To generalize the intended target to other relatable targets, this assay endpoint is annotated to cell cycle, where the subfamily is cytotoxicity.
(§1) Chemicals were tested in MCF7 cells in an eight point dilution series with a twelve hour exposure duration.

[3] = CCTE_Harrill_HTTr_Viability_DMEM_24hr: (Pilot) CCTE's 24-hour Cell Viability Assessment for the High-Throughput Transcriptomics (HTTr) Platform, in MCF-7 cells cultured in DMEM + 10% fetal bovine serum, Harrill Lab (AID 2283975)
Method in brief: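 Pilot study: propidium iodide dye exclusion, imaged by high content microscopy, after 24 h compound exposure (eight concentrations) in MCF-7 cultured in DMEM + 10% fetal bovine serum; DMSO served as negative control and baseline.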

[4] = CCTE_Harrill_HTTr_Viability_PRF_DMEM_6hr: (Pilot) CCTE's 6-hour Cell Viability Assessment for the High-Throughput Transcriptomics (HTTr) Platform, in MCF-7 cells cultured phenol red-free DMEM + 10% charcoal-stripped fetal bovine serum, Harrill Lab (AID 2283976)
From the text: (§2) This is a cell-based assay that evaluates cell viability using high content imaging to evaluate membrane integrity using propidium iodide dye exclusion in a 384 well format.One of seven assay components measured from the CCTE_Harrill_HTTr_Viability assay. This was part of a pilot experiment. This is a cell-based assay that evaluates cell viability in MCF-7 cells cultured in phenol red-free DMEM + 10% charcoal-stripped fetal bovine serum. High content imaging is used to evaluate membrane integrity using propidium iodide dye exclusion. Measurements are taken at 6 hours after chemical dosing in 384-well format.The assay component endpoint CCTE_Harrill_HTTr_Viability_PRF_DMEM_6hr was analyzed with bidirectional fitting relation to DMSO as the negative control and baseline of activity. Using a type of viability reporter to understand changes in cytotoxicity, gain-of-signal activity can be used to evaluate membrane integrity using propidium iodide dye exclusion. To generalize the intended target to other relatable targets, this assay endpoint is annotated to cell cycle, where the subfamily is cytotoxicity.
Chemicals were tested in MCF7 cells in an eight point dilution series with a six hour exposure duration.

[5] = CCTE_Harrill_HTTr_Viability_PRF_DMEM_12hr: (Pilot) CCTE's 12-hour Cell Viability Assessment for the High-Throughput Transcriptomics (HTTr) Platform, in MCF-7 cells cultured in phenol red-free DMEM + 10% charcoal-stripped fetal bovine serum, Harrill Lab (AID 2283977)
From the text: as §2, with “12” for “6”, “CCTE_Harrill_HTTr_Viability_PRF_DMEM_12hr” for “CCTE_Harrill_HTTr_Viability_PRF_DMEM_6hr”
as §1

[6] = CCTE_Harrill_HTTr_Viability_PRF_DMEM_24hr: (Pilot) CCTE's 24-hour Cell Viability Assessment for the High-Throughput Transcriptomics (HTTr) Platform, in MCF-7 cells cultured in phenol red-free DMEM + 10% charcoal-stripped fetal bovine serum, Harrill Lab (AID 2283980)
From the text: as §2, with “24” for “6”, “CCTE_Harrill_HTTr_Viability_PRF_DMEM_24hr” for “CCTE_Harrill_HTTr_Viability_PRF_DMEM_6hr”
Chemicals were tested in MCF7 cells in an eight point dilution series with a twenty-four hour exposure duration.

[7] = CCTE_Harrill_HTTr_Apoptosis_DMEM_6hr: (Pilot) CCTE's 6-hour Apoptosis Assessment for the High-Throughput Transcriptomics (HTTr) Platform, in MCF-7 cells cultured in DMEM + 10% fetal bovine serum, Harrill Lab (AID 2283981)
Method in brief: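 MCF-7 cells grown in DMEM + 10% FBS were exposed for 6 hours to an eight-point dilution series. CellEvent Caspase 3/7 Green signal was imaged; activity fitted bidirectionally against DMSO.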

[8] = CCTE_Harrill_HTTr_Apoptosis_DMEM_12hr: (Pilot) CCTE's 12-hour Apoptosis Assessment for the High-Throughput Transcriptomics (HTTr) Platform, in MCF-7 cells cultured in DMEM + 10% fetal bovine serum, Harrill Lab (AID 2283982)
Method in brief: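 Caspase-3/7 activity was measured by high-content imaging (CellEvent Caspase 3/7 Green) after a 12-hour exposure of MCF-7 cells grown in DMEM with 10% FBS. Eight-point concentration series, fitted bidirectionally against vehicle.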

[9] = CCTE_Harrill_HTTr_Apoptosis_DMEM_24hr: (Pilot) CCTE's 24-hour Apoptosis Assessment for the High-Throughput Transcriptomics (HTTr) Platform, in MCF-7 cells cultured in DMEM + 10% fetal bovine serum, Harrill Lab (AID 2283983)
Method in brief: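 Caspase-3/7 activity read by high-content imaging (CellEvent Green reagent) 24 h after dosing. MCF-7 cells grown in DMEM with 10% FBS received an eight-point concentration series; fits were bidirectional versus DMSO.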

[10] = target: Retinoic acid receptor RXR-alpha (Homo sapiens) (UniProt P19793); test: TOX21_TR_RXR_BLA_Antagonist_Followup_ratio: Tox21 Thyroid Hormone Receptor beta Retinoid X Receptor alpha (RXRa) Antagonism Beta-lactamase (BLA) Follow-Up Assay, Ratio (AID 2283972; active means hit-call score of the fitted dose curve at least 0.9, where 1 is the maximum)
Method in brief: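 Beta-lactamase reporter readout as cleaved/uncleaved substrate ratio (460:530 nm) after 2 h substrate loading at room temperature. GAL4-RXRa bla HEK293T cells were exposed 16 h at 37C to 11-point compound series; loss of signal scored against DMSO baseline.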

Chain of Retinoic acid receptor RXR-alpha (Homo sapiens) (P19793 whole entry, looked up, the tested form may be a part): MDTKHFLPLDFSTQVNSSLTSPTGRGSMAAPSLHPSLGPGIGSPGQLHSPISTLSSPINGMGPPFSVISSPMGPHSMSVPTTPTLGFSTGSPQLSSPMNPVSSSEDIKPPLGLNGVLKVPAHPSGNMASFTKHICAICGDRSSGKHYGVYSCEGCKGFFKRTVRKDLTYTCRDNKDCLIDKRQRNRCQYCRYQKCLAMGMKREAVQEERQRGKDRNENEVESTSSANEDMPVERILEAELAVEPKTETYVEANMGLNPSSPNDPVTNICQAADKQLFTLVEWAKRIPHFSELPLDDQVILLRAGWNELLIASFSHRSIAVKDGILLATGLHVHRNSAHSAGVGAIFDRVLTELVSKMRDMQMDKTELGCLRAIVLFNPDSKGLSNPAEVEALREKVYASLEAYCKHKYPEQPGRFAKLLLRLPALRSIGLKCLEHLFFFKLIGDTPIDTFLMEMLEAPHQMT

Cc1oc(-c2ccccc2)nc1CCOc1ccc(C[C@H](Nc2ccccc2C(=O)c2ccccc2)C(=O)O)cc1
outcome [1]: inactive | outcome [2]: inactive | outcome [3]: inactive | outcome [4]: inactive | outcome [5]: inactive | outcome [6]: inactive | outcome [7]: inactive | outcome [8]: inactive | outcome [9]: inactive

CCC(=C(c1ccc(O)cc1)c1ccc(OCCN(C)C)cc1)c1ccccc1
AC50 [1]: 79 µM (active) | AC50 [2]: 63.6 µM (active) | AC50 [3]: 69.4 µM (active) | AC50 [4]: 69.8 µM (active) | AC50 [5]: 73.1 µM (active) | AC50 [6]: 63.6 µM (active) | AC50 [7]: 81.2 µM (active) | AC50 [8]: 84 µM (active) | AC50 [9]: 82.6 µM (active)

C#C[C@]1(O)CC[C@H]2[C@@H]3CCC4=CC(=O)CC[C@@H]4[C@H]3CC[C@@]21C
outcome [10]: inactive

O=C(O)Cc1cc(I)c(Oc2cc(I)c(O)c(I)c2)c(I)c1
outcome [1]: inactive | outcome [2]: inactive | outcome [3]: inactive | outcome [4]: inactive | outcome [5]: inactive | outcome [6]: inactive | outcome [7]: inactive | outcome [8]: inactive | outcome [9]: inactive
